Inconclusive results are not listed. Active and inactive are the calls of the source. How the source made its calls, unless noted: active means hit-call score of the fitted dose curve at least 0.9, where 1 is the maximum; inactive means score below 0.9.
Columns and labels:
[1] = biological target: Transcription factor Sp1 (Homo sapiens) (UniProt P08047); test: ATG_Sp1_CIS: Attagene CIS-FACTORIAL HepG2 Assay for human Specificity Protein 1 (Sp1) (AID 2282961); settings: HepG2 Sp1 cis-reporter transcription, actives raise or lower the signal
Sequence of Transcription factor Sp1 (Homo sapiens) (P08047 whole entry, looked up): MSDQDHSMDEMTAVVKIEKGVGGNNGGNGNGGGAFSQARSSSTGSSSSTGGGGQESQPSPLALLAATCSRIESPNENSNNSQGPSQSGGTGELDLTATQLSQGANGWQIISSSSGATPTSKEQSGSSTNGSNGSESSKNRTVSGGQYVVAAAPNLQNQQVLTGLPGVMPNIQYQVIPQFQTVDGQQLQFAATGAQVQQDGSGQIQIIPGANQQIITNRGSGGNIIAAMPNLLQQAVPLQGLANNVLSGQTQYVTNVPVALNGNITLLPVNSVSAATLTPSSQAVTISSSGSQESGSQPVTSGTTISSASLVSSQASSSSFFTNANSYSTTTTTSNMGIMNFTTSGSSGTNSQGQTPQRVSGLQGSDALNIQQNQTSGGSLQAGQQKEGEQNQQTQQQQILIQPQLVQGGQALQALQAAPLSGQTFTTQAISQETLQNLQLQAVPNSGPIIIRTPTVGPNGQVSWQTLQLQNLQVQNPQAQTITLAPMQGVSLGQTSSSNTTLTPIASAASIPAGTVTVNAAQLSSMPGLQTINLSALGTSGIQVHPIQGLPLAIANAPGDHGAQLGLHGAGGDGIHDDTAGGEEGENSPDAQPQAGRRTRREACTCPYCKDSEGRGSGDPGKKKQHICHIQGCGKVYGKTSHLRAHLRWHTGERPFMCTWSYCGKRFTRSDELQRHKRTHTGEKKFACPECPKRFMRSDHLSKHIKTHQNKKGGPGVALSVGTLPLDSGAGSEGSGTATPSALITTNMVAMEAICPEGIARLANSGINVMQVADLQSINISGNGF
Procedure, shortened: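 HepG2 cells transiently transfected with multiplexed cis-regulated reporter constructs, chemical exposure 24 h. Reporter mRNA quantified by RT-PCR with capillary electrophoresis; bidirectional fit relative to DMSO.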

[2] = ATG_SREBP_CIS: Attagene CIS-FACTORIAL HepG2 Assay for human Sterol Regulatory Element Binding (SREBP) (AID 2282962); settings: HepG2 Attagene cis-factorial SREBP reporter, mRNA; actives raise or lower the signal
Procedure, shortened: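 HepG2 cells transiently transfected with multiplexed cis-element reporter units report endogenous transcription factor activity. After 24 h of chemical exposure, reporter mRNA was quantified by RT-PCR, 6-FAM labelling, HpaI digestion and capillary electrophoresis; bidirectional fits used DMSO as baseline.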

[3] = biological target: Signal transducer and activator of transcription 3 (Homo sapiens) (UniProt P40763); test: ATG_STAT3_CIS: Attagene CIS-FACTORIAL HepG2 Assay for human Signal Transducer and Activator of Transcription 3 (STAT3) (AID 2282963); settings: HepG2, Attagene cis-factorial STAT3 reporter transcription; actives raise or lower the signal
Sequence of Signal transducer and activator of transcription 3 (Homo sapiens) (P40763 whole entry, looked up): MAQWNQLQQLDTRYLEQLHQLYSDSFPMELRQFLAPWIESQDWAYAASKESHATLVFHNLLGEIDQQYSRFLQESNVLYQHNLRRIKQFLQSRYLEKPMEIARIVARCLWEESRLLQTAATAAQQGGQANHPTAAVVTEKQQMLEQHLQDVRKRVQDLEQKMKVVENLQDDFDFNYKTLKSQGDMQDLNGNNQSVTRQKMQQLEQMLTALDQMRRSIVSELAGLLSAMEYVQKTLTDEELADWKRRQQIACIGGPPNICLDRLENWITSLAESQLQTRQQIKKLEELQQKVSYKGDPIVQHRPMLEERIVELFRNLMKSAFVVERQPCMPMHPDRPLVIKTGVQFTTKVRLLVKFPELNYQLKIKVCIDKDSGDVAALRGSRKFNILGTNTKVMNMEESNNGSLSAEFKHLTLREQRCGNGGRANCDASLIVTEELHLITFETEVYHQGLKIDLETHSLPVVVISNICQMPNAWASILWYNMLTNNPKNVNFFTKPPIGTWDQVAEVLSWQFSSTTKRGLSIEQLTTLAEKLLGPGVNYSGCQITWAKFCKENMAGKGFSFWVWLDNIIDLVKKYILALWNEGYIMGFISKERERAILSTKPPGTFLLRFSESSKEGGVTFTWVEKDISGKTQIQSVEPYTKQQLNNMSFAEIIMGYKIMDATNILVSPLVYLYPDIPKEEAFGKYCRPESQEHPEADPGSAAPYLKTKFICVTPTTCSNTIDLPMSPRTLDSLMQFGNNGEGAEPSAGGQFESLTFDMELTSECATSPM
Procedure, shortened: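 HepG2 cells transiently transfected with cis-element-driven multiple reporter transcription units; after 24 h chemical exposure, reporter mRNA measured by RT-PCR, 6-FAM primer-extension labelling, HpaI digestion and capillary electrophoresis. Bidirectional fitting versus DMSO baseline.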

[4] = ATG_TA_CIS: Attagene CIS-FACTORIAL HepG2 Assay for human TA Basal Promoter (AID 2282964); settings: HepG2 Attagene CIS-factorial TA basal promoter reporter; actives raise or lower the signal
Procedure, shortened: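 Multiplexed mRNA reporter assay, HepG2, 24 h. Reporter cDNA amplified, 6-FAM primer-extended, HpaI-cut, CE-sized; DMSO = negative control and baseline.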

[5] = ATG_TCF_b_cat_CIS: Attagene CIS-FACTORIAL HepG2 Assay for human T-Cell-Factor with beta-catenin (TCF/b-cat) (AID 2282965); settings: HepG2 TCF/beta-catenin cis-reporter transcription, actives raise or lower the signal
Procedure, shortened: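 Using capillary electrophoresis as the read-out, labelled reporter cDNA fragments from transiently transfected HepG2 were sized and quantified. Exposure lasted 24 hours; activity in either direction was referenced to DMSO.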

[6] = ATG_TAL_CIS: Attagene CIS-FACTORIAL HepG2 Assay for human TAL Basal Promoter (AID 2282966); settings: HepG2 Attagene cis-factorial TAL promoter reporter; actives raise or lower the signal;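 further: background control endpoint measuring basal TAL promoter reporter mRNA not a specific factor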
Procedure, shortened: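 HepG2 cells were transiently transfected with promoter-driven multiplexed reporter units and dosed for 24 h. Reporter mRNA was measured by RT-PCR with capillary electrophoresis fluorescence; bidirectional fits used DMSO as baseline, serving as a background control.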

[7] = ATG_TGFb_CIS: Attagene CIS-FACTORIAL HepG2 Assay for human Transforming Growth Factor (TGF) (AID 2282967); settings: HepG2 Attagene CIS TGFb reporter, mRNA transcription; actives raise or lower the signal
Procedure, shortened: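 Transcript-level reporter readout: HepG2 transfectants, 24 h exposure, RNA to cDNA, reporter-specific PCR, fluorescent primer extension, capillary sizing against ROX standards. Gain- or loss-of-signal relative to DMSO.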

[8] = ATG_VDRE_CIS: Attagene CIS-FACTORIAL HepG2 Assay for human Vitamin D Receptor Element (VDRE) (AID 2282968); settings: HepG2 VDRE cis-reporter transcription, actives raise or lower the signal
Procedure, shortened: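 HepG2 cells transiently transfected with cis-element reporter units, dosed 24 h; reporter mRNA measured by RT-PCR, 6-FAM labeling, HpaI digestion and capillary electrophoresis. Activity fitted bidirectionally against DMSO baseline.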

[9] = biological target: X-box-binding protein 1 (Homo sapiens) (UniProt P17861); test: ATG_Xbp1_CIS: Attagene CIS-FACTORIAL HepG2 Assay for human X-box Binding Protein 1 (XBP1) (AID 2282972); settings: HepG2 XBP1 cis-element reporter, Attagene multiplex; actives raise or lower the signal
Sequence of X-box-binding protein 1 (Homo sapiens) (P17861 whole entry, looked up): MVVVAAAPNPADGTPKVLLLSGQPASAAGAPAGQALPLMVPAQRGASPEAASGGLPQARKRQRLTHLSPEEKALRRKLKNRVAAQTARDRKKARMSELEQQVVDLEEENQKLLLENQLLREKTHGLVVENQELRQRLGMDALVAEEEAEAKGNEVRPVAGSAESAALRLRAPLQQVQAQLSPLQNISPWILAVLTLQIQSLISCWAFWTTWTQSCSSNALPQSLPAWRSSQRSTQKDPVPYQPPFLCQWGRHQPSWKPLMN
Procedure, shortened: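 HepG2 cells transiently transfected with cis-regulated multiple reporter transcription units; endogenous transcription factor activity measured 24 hours after chemical dosing. Reporter mRNA quantified by RT-PCR, 6-FAM primer extension, HpaI digestion and capillary electrophoresis; bidirectional fitting versus DMSO.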

[10] = biological target: Oxysterols receptor LXR-alpha (Homo sapiens) (UniProt Q13133); test: ATG_LXRa_TRANS: Attagene TRANS-FACTORIAL HepG2 Assay for human Liver X Receptor alpha (LXRa) (AID 2282980; active means hit-call score of the fitted dose curve at least 0.9, where 1 is the maximum); settings: HepG2 Attagene TRANS reporter, LXRa transactivation
Sequence of Oxysterols receptor LXR-alpha (Homo sapiens) (Q13133 whole entry, looked up, the tested form may be a part): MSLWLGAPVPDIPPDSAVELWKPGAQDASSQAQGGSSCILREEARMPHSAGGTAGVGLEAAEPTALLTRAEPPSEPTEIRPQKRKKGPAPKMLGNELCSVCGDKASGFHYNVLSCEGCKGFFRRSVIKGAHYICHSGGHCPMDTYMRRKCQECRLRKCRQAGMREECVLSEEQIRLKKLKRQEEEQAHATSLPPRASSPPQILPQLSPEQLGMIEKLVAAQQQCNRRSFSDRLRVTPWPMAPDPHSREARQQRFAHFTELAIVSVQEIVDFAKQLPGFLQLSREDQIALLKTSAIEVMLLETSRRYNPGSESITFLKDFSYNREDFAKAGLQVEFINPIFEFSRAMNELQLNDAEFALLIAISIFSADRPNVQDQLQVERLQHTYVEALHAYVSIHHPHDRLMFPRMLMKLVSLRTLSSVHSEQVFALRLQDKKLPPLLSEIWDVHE
Procedure, shortened: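 HepG2 cells were transiently transfected with multiplexed reporter units driven by chimeric LXRa–GAL4 fusion proteins, then dosed for 24 h. Reporter mRNA was quantified by RT-PCR, fluorescent labelling and capillary electrophoresis; gain of signal fitted against DMSO baseline.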

[11] = biological target: Nuclear receptor subfamily 1 group I member 3 (Homo sapiens) (UniProt Q14994); test: ATG_CAR_TRANS: Attagene TRANS-FACTORIAL HepG2 Assay for human Constitutive Androstane Receptor (CAR) (AID 2282969; active means hit-call score of the fitted dose curve at least 0.9, where 1 is the maximum;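 further: activators raise reporter mRNA above DMSO so AC50 marks induction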); settings: HepG2 Attagene TRANS-FACTORIAL CAR reporter
Sequence of Nuclear receptor subfamily 1 group I member 3 (Homo sapiens) (Q14994 whole entry, looked up, the tested form may be a part): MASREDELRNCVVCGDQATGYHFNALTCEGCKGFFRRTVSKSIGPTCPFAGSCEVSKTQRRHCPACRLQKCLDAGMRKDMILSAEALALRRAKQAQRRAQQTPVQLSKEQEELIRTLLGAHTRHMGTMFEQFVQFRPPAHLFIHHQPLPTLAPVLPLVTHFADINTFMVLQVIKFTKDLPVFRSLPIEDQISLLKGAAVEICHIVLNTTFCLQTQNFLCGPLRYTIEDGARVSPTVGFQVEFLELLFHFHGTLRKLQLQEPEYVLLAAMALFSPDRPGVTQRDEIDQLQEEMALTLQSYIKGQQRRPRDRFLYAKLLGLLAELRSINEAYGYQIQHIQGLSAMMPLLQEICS
Procedure, shortened: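 HepG2 cells transiently transfected with multiplexed GAL4-UAS reporter units expressing chimeric NR-Gal4 proteins; compound exposure 24 h. Reporter mRNA measured by RT-PCR, 6-FAM labelling, HpaI digestion and capillary electrophoresis; gain-of-signal fitted against DMSO baseline.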

[12] = biological target: Estrogen receptor (Homo sapiens) (UniProt P03372); test: ATG_ERa_TRANS: Attagene TRANS-FACTORIAL HepG2 Assay for human Estrogen Receptor alpha (ERa) (AID 2282970; active means hit-call score of the fitted dose curve at least 0.9, where 1 is the maximum); settings: HepG2 Attagene TRANS ERa GAL4 reporter, mRNA
Sequence of Estrogen receptor (Homo sapiens) (P03372 whole entry, looked up, the tested form may be a part): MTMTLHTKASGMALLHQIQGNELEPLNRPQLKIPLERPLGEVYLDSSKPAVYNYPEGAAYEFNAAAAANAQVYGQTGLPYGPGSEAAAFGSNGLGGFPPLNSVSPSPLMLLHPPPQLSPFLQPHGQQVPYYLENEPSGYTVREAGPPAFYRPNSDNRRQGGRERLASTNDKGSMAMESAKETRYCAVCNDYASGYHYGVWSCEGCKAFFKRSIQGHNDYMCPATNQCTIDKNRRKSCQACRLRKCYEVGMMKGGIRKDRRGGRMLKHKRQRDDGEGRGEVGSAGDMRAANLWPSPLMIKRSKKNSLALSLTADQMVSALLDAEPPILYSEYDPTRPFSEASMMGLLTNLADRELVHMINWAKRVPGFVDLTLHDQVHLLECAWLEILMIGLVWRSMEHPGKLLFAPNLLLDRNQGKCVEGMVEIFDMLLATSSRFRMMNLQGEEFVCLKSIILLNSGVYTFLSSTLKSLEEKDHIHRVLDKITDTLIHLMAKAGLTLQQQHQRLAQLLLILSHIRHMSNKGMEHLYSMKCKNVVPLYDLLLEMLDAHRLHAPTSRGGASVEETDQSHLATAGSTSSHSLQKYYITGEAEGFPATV
Procedure, shortened: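 HepG2 cells transiently transfected with multiplexed GAL4-UAS reporter units; ERa activity read via exogenous chimeric NR-Gal4 protein. After 24 hour compound exposure, reporter mRNA measured by RT-PCR with 6-FAM labelling and capillary electrophoresis; gain-of-signal fitted relative to DMSO.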

[13] = biological target: Steroid hormone receptor ERR1 (Homo sapiens) (UniProt P11474); test: ATG_ERRa_TRANS: Attagene TRANS-FACTORIAL HepG2 Assay for human Estrogen-Related Receptor alpha (ERRa) (AID 2282971; active means hit-call score of the fitted dose curve at least 0.9, where 1 is the maximum); settings: HepG2 Attagene TRANS reporter, ERRa transactivation
Procedure, shortened: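 HepG2 cells transiently transfected with multiplexed GAL4-UAS reporter units reading chimeric ERRa-Gal4 activity; 24 h compound exposure. Reporter mRNA measured by RT-PCR, 6-FAM labelling, HpaI digest and capillary electrophoresis; gain of signal fitted versus DMSO baseline.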

[14] = ATG_M_19_TRANS: Attagene TRANS-FACTORIAL HepG2 Assay for M19 Transcription Factor (Internal Marker) (AID 2282974; active means hit-call score of the fitted dose curve at least 0.9, where 1 is the maximum); settings: HepG2 Attagene TRANS-FACTORIAL M19 internal marker reporter
Procedure, shortened: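 HepG2 transiently transfected with GAL4-UAS multiplex reporter constructs, exposed 24 h; reporter RNA quantified by RT-PCR, 6-FAM labeling, HpaI digestion and capillary electrophoresis; internal background marker fitted upward versus DMSO.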

[15] = ATG_GAL4_TRANS: Attagene TRANS-FACTORIAL HepG2 Assay for GAL4 (Internal Marker) (AID 2282976; active means hit-call score of the fitted dose curve at least 0.9, where 1 is the maximum); settings: HepG2 Attagene TRANS GAL4 internal marker reporter
Procedure, shortened: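 HepG2 cells transiently transfected with multiplexed GAL4-UAS reporter constructs were dosed for 24 h. Reporter mRNA was measured by RT-PCR, 6-FAM primer extension, HpaI digestion and capillary electrophoresis, and gain of signal was fitted relative to DMSO.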

[16] = biological target: Estrogen-related receptor gamma (Homo sapiens) (UniProt P62508); test: ATG_ERRg_TRANS: Attagene TRANS-FACTORIAL HepG2 Assay for human Estrogen-Related Receptor gamma (ERRg) (AID 2282977; active means hit-call score of the fitted dose curve at least 0.9, where 1 is the maximum;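 further: hits increase reporter signal over DMSO so potencies reflect activators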); settings: HepG2 Attagene TRANS reporter, ERRg transactivation
Sequence of Estrogen-related receptor gamma (Homo sapiens) (P62508 whole entry, looked up, the tested form may be a part): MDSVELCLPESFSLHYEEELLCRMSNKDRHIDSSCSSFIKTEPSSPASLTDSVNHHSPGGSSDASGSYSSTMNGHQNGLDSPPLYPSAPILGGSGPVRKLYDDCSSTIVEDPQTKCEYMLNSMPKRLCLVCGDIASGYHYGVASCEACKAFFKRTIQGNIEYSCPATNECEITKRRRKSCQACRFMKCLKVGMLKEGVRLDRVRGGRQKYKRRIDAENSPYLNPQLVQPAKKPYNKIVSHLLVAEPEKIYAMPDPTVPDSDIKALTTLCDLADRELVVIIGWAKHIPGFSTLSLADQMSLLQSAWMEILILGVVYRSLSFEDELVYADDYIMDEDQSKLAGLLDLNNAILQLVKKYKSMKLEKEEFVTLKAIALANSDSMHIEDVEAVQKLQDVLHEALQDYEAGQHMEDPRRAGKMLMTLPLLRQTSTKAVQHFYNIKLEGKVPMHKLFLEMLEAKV
Procedure, shortened: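 Transient HepG2 transfectants, 24 h compound exposure, GAL4-UAS reporter mRNA by RT-PCR/6-FAM labelling/capillary electrophoresis; positive direction vs DMSO.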

[17] = biological target: Bile acid receptor (Homo sapiens) (UniProt Q96RI1); test: ATG_FXR_TRANS: Attagene TRANS-FACTORIAL HepG2 Assay for Farnesoid X Receptor (FXR) (AID 2282979; active means hit-call score of the fitted dose curve at least 0.9, where 1 is the maximum;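 further: hits raise reporter mRNA above DMSO so AC50 marks FXR activation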); settings: HepG2 Attagene TRANS FXR-GAL4 reporter transcription
Sequence of Bile acid receptor (Homo sapiens) (Q96RI1 whole entry, looked up, the tested form may be a part): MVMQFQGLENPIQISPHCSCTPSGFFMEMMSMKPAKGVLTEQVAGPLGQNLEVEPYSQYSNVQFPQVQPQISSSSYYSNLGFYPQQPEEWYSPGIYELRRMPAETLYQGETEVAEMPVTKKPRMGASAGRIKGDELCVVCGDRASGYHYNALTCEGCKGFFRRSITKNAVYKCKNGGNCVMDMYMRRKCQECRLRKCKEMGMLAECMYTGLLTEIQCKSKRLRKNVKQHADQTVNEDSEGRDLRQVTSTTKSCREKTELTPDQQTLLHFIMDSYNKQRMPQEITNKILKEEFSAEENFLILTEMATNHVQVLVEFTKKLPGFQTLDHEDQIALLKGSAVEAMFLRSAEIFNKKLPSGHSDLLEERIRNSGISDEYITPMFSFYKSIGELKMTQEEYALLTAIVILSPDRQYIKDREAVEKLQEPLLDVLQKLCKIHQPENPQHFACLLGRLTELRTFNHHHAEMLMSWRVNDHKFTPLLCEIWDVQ
Procedure, shortened: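 HepG2 cells transiently transfected with reporter constructs in which a chimeric FXR-GAL4 protein drives a GAL4-UAS reporter; 24 h compound exposure. Reporter mRNA measured by RT-PCR, FAM labelling, HpaI digestion and capillary electrophoresis; gain-of-signal versus DMSO.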

[18] = biological target: Glucocorticoid receptor (Homo sapiens) (UniProt P04150); test: ATG_GR_TRANS: Attagene TRANS-FACTORIAL HepG2 Assay for human Glucocorticoid Receptor (GR) (AID 2282978; active means hit-call score of the fitted dose curve at least 0.9, where 1 is the maximum;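 further: activators score as hits since higher reporter transcript over DMSO is fitted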); settings: HepG2 Attagene TRANS GR reporter, mRNA transcription
Sequence of Glucocorticoid receptor (Homo sapiens) (P04150 whole entry, looked up, the tested form may be a part): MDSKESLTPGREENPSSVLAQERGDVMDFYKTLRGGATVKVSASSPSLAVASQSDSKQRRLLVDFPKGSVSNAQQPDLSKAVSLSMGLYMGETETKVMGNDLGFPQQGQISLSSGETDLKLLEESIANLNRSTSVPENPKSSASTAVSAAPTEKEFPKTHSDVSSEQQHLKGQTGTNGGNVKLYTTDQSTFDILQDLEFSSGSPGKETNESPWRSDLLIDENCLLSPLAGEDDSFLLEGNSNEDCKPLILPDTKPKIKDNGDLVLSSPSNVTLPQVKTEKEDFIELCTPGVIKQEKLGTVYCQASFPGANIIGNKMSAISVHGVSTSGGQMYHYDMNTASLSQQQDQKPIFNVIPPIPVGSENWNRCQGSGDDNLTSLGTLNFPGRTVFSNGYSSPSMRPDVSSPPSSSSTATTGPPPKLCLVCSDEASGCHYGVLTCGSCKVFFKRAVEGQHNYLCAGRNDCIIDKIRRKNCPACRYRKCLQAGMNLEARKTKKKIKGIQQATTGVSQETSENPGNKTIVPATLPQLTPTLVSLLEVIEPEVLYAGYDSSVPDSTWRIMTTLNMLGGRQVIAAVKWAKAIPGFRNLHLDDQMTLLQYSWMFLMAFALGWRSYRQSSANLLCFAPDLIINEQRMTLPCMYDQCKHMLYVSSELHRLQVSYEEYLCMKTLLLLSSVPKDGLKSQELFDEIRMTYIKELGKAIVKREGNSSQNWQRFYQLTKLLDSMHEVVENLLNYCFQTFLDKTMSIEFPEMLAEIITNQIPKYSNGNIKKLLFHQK
Procedure, shortened: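 HepG2 cells transiently transfected with GAL4-UAS reporter units and exogenous GR-Gal4 chimera, dosed 24 h. Reporter mRNA by RT-PCR, FAM labeling, HpaI digest and capillary electrophoresis; gain-of-signal fit versus DMSO.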

CCOC(=O)CC(=O)CCl
AC50 [1]: 23.9 µM (active)
AC50 [2]: 26.2 µM (active)
outcome [3]: inactive
outcome [4]: inactive
outcome [5]: inactive
outcome [6]: inactive
AC50 [7]: 36.1 µM (active)
AC50 [8]: 27 µM (active)
AC50 [9]: 23.6 µM (active)
outcome [10]: inactive

O=CCCl
outcome [1]: inactive
AC50 [2]: 26.6 µM (active)
outcome [3]: inactive
outcome [5]: inactive
outcome [6]: inactive
outcome [7]: inactive
AC50 [9]: 24.7 µM (active)
outcome [10]: inactive

C=CCN=C=S
outcome [2]: inactive
outcome [3]: inactive
outcome [4]: inactive
outcome [5]: inactive
outcome [6]: inactive
outcome [7]: inactive
outcome [8]: inactive
outcome [11]: inactive
outcome [12]: inactive
outcome [13]: inactive
outcome [9]: inactive
outcome [14]: inactive
outcome [15]: inactive

CCCCC(CC)COC(=O)Cl (stereo not given)
outcome [1]: inactive
outcome [2]: inactive
outcome [3]: inactive
outcome [4]: inactive
outcome [5]: inactive
outcome [6]: inactive
outcome [7]: inactive
outcome [8]: inactive
outcome [11]: inactive
outcome [12]: inactive
outcome [9]: inactive
outcome [15]: inactive
outcome [16]: inactive

Cl[C@H]1OCCO[C@@H]1Cl
outcome [1]: inactive
outcome [2]: inactive
outcome [3]: inactive
outcome [4]: inactive
outcome [5]: inactive
outcome [6]: inactive
outcome [7]: inactive
outcome [13]: inactive
outcome [9]: inactive
outcome [14]: inactive
outcome [16]: inactive
outcome [10]: inactive

CCOP(=S)(OCC)Oc1ccc(Cl)cc1Cl
outcome [1]: inactive
outcome [2]: inactive
outcome [3]: inactive
outcome [4]: inactive
outcome [5]: inactive
outcome [6]: inactive
outcome [7]: inactive
AC50 [8]: 13.9 µM (active)
outcome [11]: inactive
AC50 [12]: 7.91 µM (active)
outcome [9]: inactive
outcome [14]: inactive
outcome [10]: inactive

CN(N=O)c1ccc([N+](=O)[O-])cc1
outcome [1]: inactive
outcome [2]: inactive
outcome [3]: inactive
outcome [4]: inactive
outcome [5]: inactive
outcome [6]: inactive
outcome [7]: inactive
outcome [8]: inactive
outcome [11]: inactive
outcome [12]: inactive
outcome [9]: inactive
outcome [14]: inactive
outcome [17]: inactive

CN(C)CCN(C)C
outcome [1]: inactive
outcome [2]: inactive
outcome [3]: inactive
outcome [4]: inactive
outcome [5]: inactive
outcome [6]: inactive
outcome [7]: inactive
outcome [8]: inactive
outcome [12]: inactive
outcome [9]: inactive
outcome [14]: inactive
outcome [18]: inactive
outcome [17]: inactive
outcome [10]: inactive

Cc1cc(-c2cc(C)c(N)c(C)c2)cc(C)c1N
outcome [1]: inactive
outcome [2]: inactive
outcome [3]: inactive
outcome [4]: inactive
outcome [5]: inactive
outcome [6]: inactive
outcome [7]: inactive
outcome [8]: inactive
outcome [11]: inactive
outcome [12]: inactive
outcome [9]: inactive
outcome [14]: inactive
outcome [18]: inactive
outcome [10]: inactive

Source: PubChem BioAssay (EPA / NIEHS)
